{"source": "paper PMC5540273", "about": "(PLoS ONE, 2017);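 note: KINOMEscan kinase panel screen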"}
{"tested_on": "T1, MST1", "T1 construct": "gene STK4", "conditions": "concentration: 1 μM, replicates: in singlicate; n = 1", "units": {"%Inh": "%"}}
{"molecule": "N#CC1(c2cccc(C(=O)Nc3cccc(Oc4ccc5nc(NC(=O)C6CC6)sc5n4)c3)c2)CC1", "%Inh": 4}
{"molecule": "O=C(Nc1n[nH]c2nc(-c3ccccc3)ccc12)C1CC1", "note": "[SB-708999]", "%Inh": 3}
{"molecule": "CC(C)c1nc(-c2cccc(NS(=O)(=O)c3c(F)cccc3F)c2)c(-c2ccnc(Nc3ccc(N4CCOCC4)nc3)n2)s1.Cl", "note": "[GSK1723980]", "%Inh": 0}
{"molecule": "Cl.Cl.NCC(NC(=O)c1cc(-c2cccnc2)c(-c2ccnc3[nH]ccc23)s1)c1ccccc1", "note": "(stereo not shown) [GSK1323434]", "%Inh": 0}
{"molecule": "COC(=O)Nc1nc2cc(Oc3ccc(NC(=O)Nc4cccc(SC)c4)cc3)ccc2[nH]1.Cl", "note": "[GW697999]", "%Inh": 4}
{"molecule": "O=C(Nc1n[nH]c2nc(-c3ccccc3O)ccc12)C1CC1", "note": "[SB-711880]", "%Inh": 0}
{"molecule": "O=C(Nc1n[nH]c2cc(-c3cccs3)ccc12)C1CC1", "note": "[SB-731284]", "%Inh": 10}
{"molecule": "O=C(Nc1c(F)cccc1F)c1cc(C(=O)c2ccccc2F)c[nH]1", "note": "[GSK1326180]", "%Inh": 2}
{"molecule": "Cc1ccc(Nc2ccnc(Nc3ccc(C)c(F)c3)n2)cc1O.Cl", "note": "[GW582868]", "%Inh": 0}
{"molecule": "COc1cccc(-c2nc(-c3ccccc3)[nH]c2-c2ccncc2)c1", "note": "[SB-610250]", "%Inh": 8}
{"molecule": "CCn1cnc2c(NCc3ccccc3)ncnc21", "note": "[SKF-96418]", "%Inh": 0}
{"molecule": "Cl.Cl.NC(CNC(=O)c1cc(Br)c(-c2ccnc3[nH]ccc23)s1)c1ccccc1", "note": "(stereo not shown) [GSK1322949]", "%Inh": 0}
{"molecule": "CN(c1ccc(F)c(NC(=O)c2cccc(OC(C)(C)C#N)c2Cl)c1)c1ccc2nc(NC(=O)C3CC3)sc2n1", "%Inh": 0}
{"molecule": "Fc1cc(Cl)ccc1Nc1ccnc2cc(-c3ccc(CN4CCOCC4)o3)ccc12", "note": "[GW560109]", "%Inh": 0}
{"molecule": "COc1cc(Nc2ccnc3cc(-c4ccncc4)ccc23)cc(OC)c1OC.Cl", "note": "[GW494610]", "%Inh": 9}
{"molecule": "Cc1ccc(O)cc1Nc1ccnc2cc(-c3ccc(CN4CCCCC4)o3)ccc12", "note": "[GW557777]", "%Inh": 0}
{"molecule": "Nc1ncc(-c2ccc3nccc(-c4ccncc4)c3c2)cc1S(=O)(=O)N1CCCCC1", "note": "[GSK1693850]", "%Inh": 8}
{"molecule": "COc1ccc(C)c(Nc2ccnc(Nc3ccc(-c4cnc[nH]4)cc3)n2)c1.Cl", "note": "[GW784041]", "%Inh": 23}
{"molecule": "Fc1cc(Cl)ccc1Nc1ccnc2cc(-c3ccc(CN4CCSCC4)o3)ccc12", "note": "[GW560106]", "%Inh": 30}
{"molecule": "Cc1ccc(NC(=O)c2ccnc(N3CCCCC3)c2)cc1-c1ccc(C(=O)NCC2CC2)cc1", "note": "[GW775610]", "%Inh": 13}
{"molecule": "CCOc1nccc(-c2c(-c3ccc(F)cc3)ncn2C2CCNCC2)n1", "note": "[SB-249175]", "%Inh": 0}
{"molecule": "O=C(O)C(F)(F)F.O=c1[nH]ccc2nc(N[C@@H]3CCNC3)nc(Nc3ccc4c(c3)S(=O)(=O)CC4)c12", "note": "[GSK2181306]", "%Inh": 95.9}
{"molecule": "c1ccc(Oc2ccc(Nc3ccnc4cc(-c5ccc(CN6CCCCC6)o5)ccc34)cc2)nc1", "note": "[GW567143]", "%Inh": 20}
{"molecule": "Cc1ccc(C)c(NC(=O)Nc2ccc(C)c(-c3ccc(C(=O)Nc4ccncc4)cc3)c2)c1", "note": "[GSK1398473]", "%Inh": 0}
{"molecule": "Cn1cc(-c2cnc(N)c3c(-c4ccc5c(c4)CCN5C(=O)Cc4ccccc4)csc23)cn1", "note": "[GSK2593074]", "%Inh": 97.8}
{"molecule": "O=C(O)C(F)(F)F.O=c1[nH]ccc2nc(N[C@@H]3CCNC3)nc(Nc3cc(Cl)cc(Cl)c3)c12", "note": "[GSK2188764]", "%Inh": 86}
{"molecule": "Cl.O=C(Nc1ccc(Oc2ccc3[nH]c(NC(=O)c4ccco4)nc3c2)cc1)Nc1cc(C(F)(F)F)ccc1F", "note": "[GW683134]", "%Inh": 17}
{"molecule": "Cc1cccc(Nc2nc(NCCN)ncc2C(N)=O)c1", "note": "[GSK1292139]", "%Inh": 35}
{"molecule": "CC(C)NCC(Cc1ccccc1)NC(=O)c1cc(Br)c(-c2ccnc3[nH]ccc23)s1.Cl.Cl", "note": "(stereo not shown) [GSK1383281]", "%Inh": 0}
{"molecule": "Nc1cccc(-c2ccc3c(N)n[nH]c3c2)c1", "note": "[GSK2193613]", "%Inh": 6}
{"molecule": "COc1cc(Nc2nccc(N3CCC(NS(=O)(=O)c4ccc(NC(C)=O)cc4)CC3)n2)cc(OC)c1OC", "note": "[GSK1379825]", "%Inh": 0}
{"molecule": "Cc1nn2c(=O)cc(N3CCO[C@H](C)C3)nc2n1Cc1cccc(Cl)c1Cl", "note": "[GSK2373693]", "%Inh": 20}
{"molecule": "CN1CCN(Cc2ccc(NC(=O)Nc3ccc(N(C)c4ccnc(Nc5ccc(CS(C)(=O)=O)cc5)n4)cc3)cc2)CC1.Cl", "note": "[GW827654]", "%Inh": 61}
{"molecule": "COC(=O)Nc1nc2ccc(Oc3ccc(CC(=O)Nc4cc(C(F)(F)F)ccc4F)cc3)cc2[nH]1", "note": "[GW680903]", "%Inh": 0}
{"molecule": "COc1ccc(C2=C(Nc3cccc(O)c3)C(=O)NC2=O)cc1", "note": "[SB-390766]", "%Inh": 7}
{"molecule": "CN(C)c1ncnc2nc[nH]c12", "note": "[SKF-31736]", "%Inh": 0}
{"molecule": "Cc1cc(-c2ccnc(Nc3cccc(C#N)c3)n2)cc(C)c1O", "note": "[GSK1440913]", "%Inh": 0}
